We go through 8 compounds from PubChem BioAssay (Tox21).

Structures are written as SMILES. Results filed as inconclusive are left out. Some structures have more than one record in an assay (separate samples or runs), and their calls can disagree. Active and inactive are the calls of the source. Unless noted, the call rests on the fitted dose curve.

Assay [1] addresses Gonadotropin-releasing hormone receptor (Homo sapiens) (UniProt P30968). The assay is described as follows: Human gonadotropin-releasing hormone receptor (GnRHR) small molecule agonists, calcium flux assay in GnRHR-HEK293 cells (AID 1920063). Further: nearly all actives have a fitted effect of over 35% in size. The procedure, abridged: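 Agonist activity was measured as intracellular calcium flux in HEK293 cells engineered to stably express human GnRHR. After dye loading for 1 hour at 37 C, compounds in DMSO were added and fluorescence was followed for 3 minutes.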
A general note: Calcium flux is commonly read through the fluorescence of an indicator in the cells.

For assay [2], the target named is KiSS-1 receptor (Homo sapiens) (UniProt Q969F8). The assay is described as follows: Human kisspeptin (KISS1R) small molecule agonists, calcium flux assay in KISS1R-HEK293 cells (AID 1920064; active means well fitted activation curve with a large enough effect in the repeat runs). The procedure, abridged:
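Agonist activity is monitored as intracellular calcium rise in engineered HEK293 cells carrying human KISS1R. Cells are dye-loaded for 1 h at 37 C before compound addition, and fluorescence is recorded for 3 min.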

The nature of assay [3]: G protein-coupled receptor (GPCR) small molecule agonists, calcium flux assay: HEK293 wild type cell line counter screen (AID 1920065). The procedure, abridged: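 Seed cells, incubate 18 h (37 C, 5% CO2); add calcium dye, 1 h at 37 C; pin-transfer compounds, ATP control or DMSO; read fluorescence 480/540 nm each second for 3 min.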
Assay [4] in a line: p53 small molecule agonists, cell-based qHTS assay with human liver microsomes (AID 1963577). The procedure, abridged: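 p53RE-bla cells, 4,000/well, compound added after 5 h, with human liver microsomes 0.5 mg/mL and NADPH 0.5 mg/mL final; 16 h at 37 C, then LiveBLAzer 2 h RT, fluorescence.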
Assay [5] can be described thus: p53 small molecule agonists, cell-based qHTS assay with rat liver microsomes (AID 1963578). The procedure, abridged: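 p53RE-bla cells, 4,000/well, pre-incubated 5 h, then given compounds plus rat liver microsomes (0.5 mg/mL final) and NADPH (0.5 mg/mL final). Incubation 16 h at 37 C; beta-lactamase reporter read by LiveBLAzer fluorescence after 2 h at room temperature.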
(Quantitative high-throughput screening tests each substance at several concentrations.)

Assay [6] is described as follows: p53 small molecule agonists, cell-based qHTS assay with human liver microsomes: qHTS cell viability counter screen (AID 1963579). Further: nearly all actives have a fitted effect of over 45% in size. Further: potency means the concentration at half of the fitted maximal effect. The procedure, abridged: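 p53RE-bla cells, 4,000/well, dosed 5 hours after plating, with human liver microsomes (0.5 mg/mL final) plus NADPH (0.5 mg/mL final), 16 hours at 37 C. Viability read as CellTiter-Glo luminescence after 30 min at room temperature.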

Assay [7] can be described thus: p53 small molecule agonists, cell-based qHTS assay with rat liver microsomes: qHTS cell viability counter screen (AID 1963580). Further: nearly all actives have a fitted effect of over 45% in size. The procedure, abridged:
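Counter screen for cytotoxicity under metabolic activation: rat liver microsomes and NADPH, 0.5 mg/mL final each, added with compounds to p53RE-bla HCT-116 cells; 16 h at 37 C, then ATP luminescence read.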

Assay [8] in a line: p53 small molecule agonists, cell-based qHTS assay: qHTS cell viability counter screen (AID 1963581). Further: nearly all actives have a fitted effect of over 45% in size. The procedure, abridged: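 Viability was counter-screened in parallel with the p53 agonist reporter by measuring intracellular ATP luminescence in the same HCT-116 p53RE-bla wells after 16 h compound treatment at 37 C.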
Assay [9] can be described thus: p53 small molecule agonists, cell-based qHTS assay (AID 1963582; active means well fitted activation curve with a large enough effect in the signal ratio in the repeat runs, not every such curve was filed as active; the % refers to the signal ratio). The procedure, abridged:
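Cells carrying a p53-responsive bla reporter are treated with test compounds for 16 h at 37 C; beta-lactamase activity is then detected with LiveBLAzer B/G FRET substrate after 2 h at room temperature.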

The target of assay [10] is 5-hydroxytryptamine receptor 2A (Homo sapiens) (UniProt P28223). The assay is described as follows: 5-hydroxytryptamine receptor 2A (HTR2A) small molecule antagonists, cell-based qHTS assay (AID 1963586). Further: nearly all actives have a fitted effect of over 45% in size. Further: potency means the concentration at half of the fitted maximal effect. The procedure, abridged:
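CHO cells stably expressing human HTR2A were plated for 18 h at 37 C, then loaded with calcium dye for 1 h. Compounds were preincubated 5 min at room temperature before DOI (4 nM solution) was added. Kinetic fluorescence was read for 3 min.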

For assay [11] the target is unchanged. The assay is described as follows: 5-hydroxytryptamine receptor 2A (HTR2A) small molecule agonists, cell-based qHTS assay (AID 1963587). Further: nearly all actives have a fitted effect of over 30% in size. Further: potency means the concentration at half of the fitted maximal effect. The procedure, abridged: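 HTR2A-CHO cells, plated 18 h at 37 C/5% CO2, dye-loaded 1 h at 37 C; compounds in DMSO added by pin tool (agonist mode). Intracellular calcium flux read as kinetic fluorescence on FDSS over 2 min at 1 s intervals.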

Assay [12] deals with Muscarinic acetylcholine receptor M1 (Homo sapiens) (UniProt P11229). The experiment in a line: Cholinergic receptor muscarinic 1 (CHRM1) small molecule antagonists, cell-based qHTS assay (AID 1963588). Further: nearly all actives have a fitted effect of over 40% in size. The procedure, abridged:
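Compounds were tested at 15 concentrations in three independent runs. Dye-loaded CHRM1-CHO cells were exposed 5 min at room temperature before stimulation by acetylcholine added at 50nM. Intracellular calcium was read kinetically on FDSS for 3 min.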

Assay [13] shares this target. The experiment in a line: Cholinergic receptor muscarinic 1 (CHRM1) small molecule agonists, cell-based qHTS assay (AID 1963589). Further: nearly all actives have a fitted effect of over 35% in size. The procedure, abridged:
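Cells were plated and incubated 18 h at 37 C/5% CO2, loaded with calcium dye for 1 h at 37 C, then treated with compounds in DMSO. Fluorescence was recorded kinetically at 1 sec intervals.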

In assay [14] the target is Beta-2 adrenergic receptor (Homo sapiens) (UniProt P07550). The assay is described as follows: Adrenergic beta2 receptor (ADRB2) small molecule antagonists, cell-based qHTS assay (AID 1963592). Further: series mostly up to about 92 µM; nearly all actives have a fitted effect of over 50% in size. The procedure, abridged: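 Assay format: CHO-ADRB2 cells, 18-20hr seeding at 37C/5% CO2, then compound plus 1nM isoproterenol agonist mix for 0.5hr RT. Homogeneous time-resolved fluorescence cAMP detection after 1hr, expressed as 665/615 nm ratio.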

The target in assay [15] is D(2) dopamine receptor (Homo sapiens) (UniProt P14416). The experiment in a line: Dopamine D2 receptor (DRD2) small molecule agonists, cell-based qHTS assay (AID 1963594). Further: nearly all actives have a fitted effect of over 35% in size. The procedure, abridged:
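HEK293 cells stably expressing DRD2 were cultured 24 h at 37 C, then given Ro20-1724 (0.1 mM final) and compounds for 10 min at room temperature. NKH477 (200nM) was then added for 30 min. cAMP was read by HTRF.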

Assay [16] shares this target. The experiment in a line: Dopamine D2 receptor (DRD2) small molecule antagonists, cell-based qHTS assay (AID 1963595; active means well fitted inhibition curve with a large enough effect in the signal ratio in the repeat runs, with a control signal flat; the % refers to the signal ratio; further: potency means the concentration at half of the fitted maximal effect). The procedure, abridged: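 Cells were plated and grown for 24 h at 37 °C. Ro20-1724 (0.1 mM final) went in first, then compound for 10 min. NKH477 (200 nM) with quinpirole (12 nM) followed for 30 min at RT, then HTRF detection reagents for 1 h.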
Assay [17] in a line: cAMP Responsive Elements (CRE) small molecule agonists, cell-based qHTS assay (AID 1963590). The procedure, abridged:
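Cells carrying a CRE-driven beta-lactamase reporter (HEK 293T) are seeded, incubated overnight (18 h), and treated with test compounds for 3 h at 37 C; reporter activity is then detected with a FRET substrate after 2 h at room temperature.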

Assay [18] is described as follows: cAMP Responsive Elements (CRE) small molecule antagonists, cell-based qHTS assay (AID 1963591; active means well fitted inhibition curve with a large enough effect in the signal ratio in the repeat runs, not every such curve was filed as active; the % refers to the signal ratio). The procedure, abridged:
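Cells (CRE-bla HEK 293T, DMEM with 10% dialyzed FBS and 25 mM HEPES) are seeded and incubated 18 h. Compounds are added with NKH477 agonist at 0.25 uM final for 3 h, then FRET substrate for 2 h.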

Assay [19] has as its target Beta-2 adrenergic receptor (Homo sapiens) (UniProt P07550). The experiment in a line: Adrenergic beta2 receptor (ADRB2) small molecule agonists, cell-based qHTS assay (AID 1963593).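 Further: CHO cells stably overexpressing human ADRB2.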 The procedure, abridged: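 CHO cells stably over-expressing ADRB2 were plated overnight at 37C, then dosed with compounds plus a stimulation mix containing 100uM IBMX and 25uM Ro-20-1724 for 0.5hr at room temperature. cAMP was measured by HTRF competition, 1hr.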

Chain of Gonadotropin-releasing hormone receptor (Homo sapiens) (P30968 whole entry, looked up): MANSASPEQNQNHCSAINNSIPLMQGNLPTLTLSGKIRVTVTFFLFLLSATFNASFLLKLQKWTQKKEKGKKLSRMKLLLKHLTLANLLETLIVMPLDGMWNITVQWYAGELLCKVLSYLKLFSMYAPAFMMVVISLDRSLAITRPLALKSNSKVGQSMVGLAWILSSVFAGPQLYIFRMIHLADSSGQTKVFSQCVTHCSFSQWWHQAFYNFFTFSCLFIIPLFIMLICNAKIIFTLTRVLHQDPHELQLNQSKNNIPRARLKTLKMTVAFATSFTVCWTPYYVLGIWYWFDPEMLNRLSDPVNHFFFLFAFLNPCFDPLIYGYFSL
Chain of Beta-2 adrenergic receptor (Homo sapiens) (P07550 whole entry, looked up): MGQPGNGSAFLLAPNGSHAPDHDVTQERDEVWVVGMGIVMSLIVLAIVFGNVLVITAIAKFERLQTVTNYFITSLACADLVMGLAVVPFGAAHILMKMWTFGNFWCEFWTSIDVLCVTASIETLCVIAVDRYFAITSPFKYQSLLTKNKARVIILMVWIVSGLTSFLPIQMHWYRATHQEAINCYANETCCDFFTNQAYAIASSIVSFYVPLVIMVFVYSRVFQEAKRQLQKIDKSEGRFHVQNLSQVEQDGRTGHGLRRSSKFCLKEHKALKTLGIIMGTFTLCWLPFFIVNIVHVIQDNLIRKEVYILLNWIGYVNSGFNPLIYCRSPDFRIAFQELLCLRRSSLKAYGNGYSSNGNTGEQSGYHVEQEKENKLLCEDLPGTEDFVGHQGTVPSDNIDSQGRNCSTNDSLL
Chain of Muscarinic acetylcholine receptor M1 (Homo sapiens) (P11229 whole entry, looked up): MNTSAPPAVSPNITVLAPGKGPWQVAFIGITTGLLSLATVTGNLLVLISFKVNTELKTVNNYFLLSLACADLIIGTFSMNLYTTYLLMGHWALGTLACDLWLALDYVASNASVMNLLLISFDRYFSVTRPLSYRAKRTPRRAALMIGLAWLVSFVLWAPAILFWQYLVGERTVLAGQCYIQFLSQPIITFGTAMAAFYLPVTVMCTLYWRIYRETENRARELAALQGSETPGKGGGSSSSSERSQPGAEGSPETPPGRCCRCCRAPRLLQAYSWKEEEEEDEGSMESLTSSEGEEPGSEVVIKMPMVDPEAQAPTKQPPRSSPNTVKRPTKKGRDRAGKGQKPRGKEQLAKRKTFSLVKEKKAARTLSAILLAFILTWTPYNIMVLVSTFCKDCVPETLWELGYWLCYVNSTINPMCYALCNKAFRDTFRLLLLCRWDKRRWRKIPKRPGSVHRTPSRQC
Chain of D(2) dopamine receptor (Homo sapiens) (P14416 whole entry, looked up): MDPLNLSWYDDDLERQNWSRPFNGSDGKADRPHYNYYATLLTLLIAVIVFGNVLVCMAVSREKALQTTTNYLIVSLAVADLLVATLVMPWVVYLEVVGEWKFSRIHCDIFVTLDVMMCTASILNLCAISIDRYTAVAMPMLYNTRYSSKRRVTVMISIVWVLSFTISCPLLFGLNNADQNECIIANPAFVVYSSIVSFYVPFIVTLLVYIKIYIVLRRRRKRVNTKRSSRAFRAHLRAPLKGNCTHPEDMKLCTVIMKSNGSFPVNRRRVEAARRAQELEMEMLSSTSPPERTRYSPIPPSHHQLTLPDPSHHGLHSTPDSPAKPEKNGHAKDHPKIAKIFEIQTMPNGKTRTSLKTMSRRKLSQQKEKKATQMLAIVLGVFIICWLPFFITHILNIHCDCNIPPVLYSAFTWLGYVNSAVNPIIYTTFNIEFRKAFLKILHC
Chain of KiSS-1 receptor (Homo sapiens) (Q969F8 whole entry, looked up): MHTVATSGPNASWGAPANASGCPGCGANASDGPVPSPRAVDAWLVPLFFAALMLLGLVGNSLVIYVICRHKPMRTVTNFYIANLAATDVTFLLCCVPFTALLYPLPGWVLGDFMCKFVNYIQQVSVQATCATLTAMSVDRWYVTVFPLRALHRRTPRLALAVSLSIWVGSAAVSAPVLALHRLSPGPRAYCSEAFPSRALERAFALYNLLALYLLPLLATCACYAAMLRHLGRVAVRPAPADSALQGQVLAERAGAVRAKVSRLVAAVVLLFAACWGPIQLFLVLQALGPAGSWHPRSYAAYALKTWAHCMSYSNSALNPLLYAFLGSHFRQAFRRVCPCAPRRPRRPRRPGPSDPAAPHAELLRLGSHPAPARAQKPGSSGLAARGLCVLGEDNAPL
Chain of 5-hydroxytryptamine receptor 2A (Homo sapiens) (P28223 whole entry, looked up): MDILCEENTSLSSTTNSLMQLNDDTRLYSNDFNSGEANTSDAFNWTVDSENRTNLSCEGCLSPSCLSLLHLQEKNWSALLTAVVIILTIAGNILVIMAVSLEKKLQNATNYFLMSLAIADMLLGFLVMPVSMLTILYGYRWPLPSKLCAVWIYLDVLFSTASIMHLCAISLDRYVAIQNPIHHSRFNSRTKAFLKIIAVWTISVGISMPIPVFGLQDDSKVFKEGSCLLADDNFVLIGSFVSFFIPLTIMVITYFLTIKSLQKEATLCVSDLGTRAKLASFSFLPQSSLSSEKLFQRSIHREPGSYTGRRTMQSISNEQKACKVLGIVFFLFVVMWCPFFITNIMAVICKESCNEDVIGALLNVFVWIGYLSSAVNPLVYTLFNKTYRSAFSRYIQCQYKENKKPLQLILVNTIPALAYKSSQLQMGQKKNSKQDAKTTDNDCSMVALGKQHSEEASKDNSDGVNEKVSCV

For `O=[N+]([O-])c1ccc(O)c([N+](=O)[O-])c1`, the Potency entry in [1], in assay [2], in assay [3], in [4], in assay [5] and in [6] was “inactive” in each case. The Potency result in assay [7], in [8], in assay [9], in assay [10], in [11] and in [12] was “inactive” each time. The Potency result in assay [13], in [14], in [15] and in assay [16] was “inactive” in each case.

In the case of `CCN(CC)c1nc(C)cc(OP(=S)(OC)OC)n1`, the Potency result in assay [1], in assay [2], in assay [3], in assay [4], in assay [6] and in assay [7] was “inactive” throughout. Also, the Potency result in [8], in [9], in [10], in assay [11], in assay [12] and in assay [13] was “inactive” throughout. The Potency entry in [17], in [18], in assay [14], in assay [15] and in assay [16] was “inactive” in each case.

`ClCCCCl`: the Potency entry in assay [1], in [2], in [3], in assay [4], in [5] and in assay [6] was “inactive” throughout. The Potency result in [7], in [8], in [9], in [10], in assay [11] and in [13] was “inactive” each time. For the same compound, the Potency result in [17], in assay [14], in assay [15] and in assay [16] was “inactive” in each case.

Consider `CCC(C)(c1ccc(O)cc1)c1ccc(O)cc1`, for which the Potency entry in assay [1], in assay [2], in assay [3], in [4], in assay [6] and in assay [7] was “inactive” in each case. In addition, the Potency result in [8], in assay [10], in assay [11], in assay [12], in assay [13] and in assay [17] was “inactive” throughout. Further, the Potency result in assay [18], in [14], in assay [19], in [15] and in [16] was “inactive” each time.

As for `O=[N+]([O-])O.O=[N+]([O-])O.[Cd]`, the Potency result in assay [1], in assay [2], in assay [3], in assay [6], in assay [7] and in [8] was “inactive” throughout. Also, the Potency entry in [12], in [13], in assay [17], in assay [14] and in assay [15] was “inactive” throughout. Also, the Potency in [11] is 38.9 µM (active).

For the compound `CC(C)(c1ccccc1)c1ccc(O)cc1`, the Potency entry in [1], in assay [2], in assay [3], in assay [4], in assay [5] and in [7] was “inactive” in each case. Also, the Potency entry in [8], in assay [9], in assay [12], in assay [13], in assay [14] and in assay [19] was “inactive” in each case. Besides, the Potency result in [15] is “inactive”. In addition, the Potency was 45.4 µM (active) and inactive in [6]; 33.2 µM (active) and inactive in assay [10]; 54.5 µM (active) and inactive in assay [11]; 61.1 µM (active) in assay [16].

For the compound `Nc1ccccc1C(=O)OC/C=C/c1ccccc1`, the Potency entry in [1], in assay [2], in assay [3], in [5], in [7] and in [9] was “inactive” in each case. Also, the Potency result in [11], in [14], in assay [15] and in assay [16] was “inactive” in each case.

Take `Nc1ccccc1C(=O)Oc1ccc2ccccc2c1`: the Potency entry in assay [1], in assay [2], in assay [3], in [4], in assay [5] and in assay [6] was “inactive” throughout. Further, the Potency entry in assay [7], in assay [9], in assay [10], in [11], in [12] and in assay [13] was “inactive” throughout. The Potency result in assay [14], in assay [15] and in [16] was “inactive” throughout.
